In PubChem BioAssay AID488890 (Southern Research Specialized Biocontainment Screening …, 2010):
The campaign covered roughly 320,000 compounds. About 1,300 (0.41%) were called active. Not shown: some 3% with an inconclusive outcome. The rule behind the calls is not given here. Not all results are given here. Entries with a potency or affinity are not part of this list.

Assay: growth inhibition of non-replicating M. tuberculosis (AID 488890);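 note: plate controls were DMSO cells for no effect and high antibiotic wells for full effect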
Details: Mycobacterium tuberculosis non-replicating, at 25 µM, stronger effect = higher value

Row | Structure (SMILES) | inhibition [%]
1 | O=C(COC(=O)c1cncc(Br)c1)NCC1CCCO1 (configuration not stated) | 4.18
2 | N#Cc1ccc(S(=O)(=O)N2CCC(C(=O)Nc3cccc(C(=O)NC4CC4)c3)CC2)cc1 | 4.79
3 | COC(=O)C1=C(C)N(C(C)C)C(=O)C1(NC(=O)C1CCCCC1)C(F)(F)F (configuration not stated) | 7.64
4 | CCOc1ccc(C(NC(=O)CC)c2c(O)ccc3ccccc23)cc1 (configuration not stated) | 22.7
5 | COc1ccc(N2CCOCC2)c(NC(=O)c2cccs2)c1 | -2.48
6 | CN1C[C@H](C(=O)NC2(C)OC3(O)[C@@H]4CCCN4C(=O)[C@H](Cc4ccccc4)N3C2=O)CC2c3cccc4[nH]cc(c34)C[C@H]21 (some centres not stated) | 12.4
7 | CC1CCC(NC(=O)C2CC(O)CN2S(=O)(=O)c2ccc([N+](=O)[O-])cc2)CC1 (configuration not stated) | 11.1
8 | O=C(Nc1ccccc1N1CCOCC1)c1ccc2ccccc2n1 | 32.1
9 | CSCCC(NC(=O)c1ccco1)C(=O)N1CCC(C(N)=O)CC1 (configuration not stated) | -11.5
10 | COc1ccc(NC(=O)CN(C)C(=O)c2ccc3ccccc3n2)cc1 | -6.38
11 | O=C(Nc1cc(Cl)ncn1)c1ccccc1 | 5.29
12 | CCN(CC(=O)Nc1cccc(OC)c1)CC(=O)Nc1ccc(C)cc1Cl | 13.4
13 | O=C(Nc1ccc(Cl)cc1)C1CCCCN1S(=O)(=O)c1ccccc1 (configuration not stated) | 10.3
14 | Cc1cc(C)c(C)c(OCC(=O)O/N=C(\N)c2ccccn2)c1 | 13
15 | CCOC(=O)c1cccc(-n2cccc2/C=C2\NC(=O)N(CC(=O)O)C2=O)c1 | -4.64
16 | CC(NC(=O)C1CCC(CNS(=O)(=O)c2ccccc2)CC1)c1ccc2c(c1)OCCO2 (configuration not stated) | 0.52
17 | CC(=O)Nc1ccccc1Sc1ccccc1 | -2.8
18 | N#CCC(CNc1ncc(C(F)(F)F)cc1Cl)OC(=O)c1ccc(Cl)cc1 (configuration not stated) | 27
19 | CC(C)(C)N(Cc1ccccc1)C(=O)COC(=O)c1ccc([N+](=O)[O-])o1 | 4
20 | CN(Cc1ccccc1)C(=O)c1ccco1 | 14.6
21 | Cc1cc(NC(=O)CSc2nncn2N)no1 | -18
22 | COC(=O)Cc1cc(=O)[nH]c(Nc2nc3ccccc3o2)n1 | 69
23 | COCc1cc(=O)[nH]c(Nc2nc3ccc(C)cc3o2)n1 | -3.8
24 | COc1cc(C(=O)NCCCNc2nc3c(C)cc(C)cc3cc2C#N)cc(OC)c1OC | 40.9

Row | Structure (SMILES) | inhibition [%]
25 | Cc1[nH]n(-c2ccccc2)c(=O)c1N=Nc1ccc(Cl)cc1 | 22
26 | Cc1[nH]n(-c2ccccc2)c(=O)c1N=Nc1cccc(Cl)c1 | 1.75
27 | COc1ccccc1C(=O)COC(=O)c1ccccc1O | 26.5
28 | COc1ccc(OC)c(C(=O)COC(=O)c2ccccc2O)c1 | 51.8
29 | COc1ccc(/C=N/NC(=O)c2c(Br)cnn2C)c2ccccc12 | 8.73
30 | Cc1cccc(CCNC(=O)Cn2ncc3c([nH]c4ccccc43)c2=O)c1 | 3.21
31 | COc1ccc(C(=O)NNC(=O)C23CC4CC(CC(C4)C2)C3)c(OC)c1 | 1.7
32 | COc1ccc(NC(=O)CNC(=O)C23CC4CC(CC(C4)C2)C3)c(OC)c1 | 7.13
33 | Cc1cc(C)c2sc(N(CCCN(C)C)C(=O)CN3C(=O)c4ccccc4C3=O)nc2c1 | 16.6
34 | COc1cccc(NC(=O)C2C3C=CC(O3)C2C(=O)NCc2cccnc2)c1 (configuration not stated) | 7.86
35 | Cc1nc2ccc(NC(=O)c3ccc(Cl)c([N+](=O)[O-])c3)cc2s1 | -1.87
36 | Cc1nc2ccc(NC(=O)c3ccc([N+](=O)[O-])cc3)cc2s1 | 41.2
37 | COc1cc(-c2c(C#N)c(N)nc3c2c(C)nn3-c2ccc(C)c(C)c2)cc(OC)c1OC | 20.3
38 | COc1ccccc1Nc1c([N+](=O)[O-])cncc1[N+](=O)[O-] | 55.7
39 | Cc1ccccc1Nc1c([N+](=O)[O-])cncc1[N+](=O)[O-] | 76
40 | CCN(CC(=O)NCc1ccc(F)cc1)C(=O)c1ccc2c(c1)OCO2 | -2
41 | COc1ccc(C(=O)N2CCN(C)C(=O)[C@@H]2C)cc1OC1CCN(C(C)C)CC1 | -16.1
42 | CCn1c(O)c(C=NC2CCCC2)sc1=S | -4.02
43 | Oc1ccc(C=NC2CCCCC2)c(O)c1 | -6.4
44 | CCOC(=O)Oc1ccc2oc(C)c(C(=O)OCCOC)c2c1 | 61.6
45 | COCCOC(=O)c1c(C)oc2ccc(OC(=O)c3c(OC)cccc3OC)cc12 | 0.6
46 | CC(Oc1cc(Cl)ccc1Cl)C(=O)N/N=C\c1ccnn1C (configuration not stated) | 10.1
47 | CC1CCC(C(C)C)C(OC(=O)C[n+]2cc(-c3ccc(Cl)cc3)n3c2CCC3)C1 (configuration not stated) | 49.4
48 | O=C(C[n+]1cc(-c2ccc(Cl)cc2)n2c1CCCCC2)c1ccccc1 | -12.8

Row | Structure (SMILES) | inhibition [%]
49 | Cn1c(SC2=CS(=O)(=O)c3ccccc32)nc2ccccc21 | 58
50 | Cc1cc(C)nc(SC2=CS(=O)(=O)c3ccccc32)n1 | -0.38
51 | CSc1nnc(-c2ccccc2)o1 | 17.4
52 | O=C(O)CSc1nnc(-c2ccccc2)o1 | -5.91
53 | CC(C)c1ccc(N(C(=O)c2snc(C(N)=O)c2N)C(C(=O)NC2CCCC2)c2ccncc2)cc1 (configuration not stated) | 15.7
54 | COc1ccccc1-c1cc(C(F)(F)F)nc(NCc2cccs2)n1 | 13.2
55 | Cc1ccc(C(=O)N/C(=C\c2cn(C)c3ccccc23)C(=O)OCCN(C)C)cc1 | 1.18
56 | CCOC(=O)C1CCN(C(=O)C(C)Oc2ccc(C(=O)c3ccccc3)cc2)CC1 (configuration not stated) | 28.6
57 | COc1cc(-c2ccc3oc(-c4ccsc4)cc(=O)c3c2)cc(OC)c1OC | 72.1
58 | Cc1ncc([N+](=O)[O-])n1CC(=O)Nc1ccc(F)cc1F | -8.21
59 | CN(Cc1ccccc1)C(=O)Nc1ccc(Cl)cc1 | 48.8
60 | O=C1N=c2ccccc2=C1c1sc(=S)n(Cc2ccccc2Cl)c1O | -18.1
61 | CCOC(=O)c1ccc(-n2nc(C)cc2C)cc1 | 13.4
62 | Cc1cc(C)n(-c2ccc(C(=O)OC(C)C)cc2)n1 | 5.09
63 | CCOc1cc2c(cc1OCC)-n1cccc1C(c1ccccc1F)NC2 (configuration not stated) | 19.4
64 | CS(=O)(=O)Cc1ccc(C(=O)N2CCCC2c2cccs2)cc1 (configuration not stated) | 0.57
65 | O=C(NC1CCCc2c1cnn2-c1cc(F)cc(F)c1)c1ccccn1 (configuration not stated) | 25.6
66 | O=C(NC1CCCc2c1cnn2-c1cc(F)cc(F)c1)c1ccncc1 (configuration not stated) | 4.39
67 | CC(C)(C)OC(=O)NCCc1n[nH]c(=S)o1 | -4.45
68 | CSc1nc(O)c(N=Nc2ccc(F)cc2F)c(=O)[nH]1 | 13.2
69 | O=C(CSc1nnc(CNC(=O)c2ccco2)o1)Nc1ccccc1 | -9.27
70 | CCSc1nnc(C(N)Cc2ccccc2)o1 (configuration not stated) | 42.5
71 | O=C(CSc1nnc(CNC(=O)c2ccco2)o1)c1ccccc1 | 17.8
72 | CCSc1nnc([C@@H](N)Cc2ccccc2)o1 | 4.66
